In the library only some 3.5% were active in any assay of this set; here they are far more common.
TSHR ag: TSH receptor (human) agonism | P16473 | HEK293-CNG-TSHR cells (CNG channel as cAMP sensor), membrane potential dye, cAMP | Potency, µM (doses to about 57.1 µM), inactives show at the highest dose activation, most hits filed as activators | 73,000 tested, 0.48% active; active means well fitted activation curve with a large enough effect in the main read-out, with a control signal flat, not every such curve was filed as active; inconclusive means small, poorly fitted or top-dose-only effect, or a change in a side signal; inactive means no such curve, though single readings can be large or run the other way; % of control where 0% means no effect;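 further: the control signal comes from parental cells without the receptor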
Target sequence (P16473 whole entry, looked up): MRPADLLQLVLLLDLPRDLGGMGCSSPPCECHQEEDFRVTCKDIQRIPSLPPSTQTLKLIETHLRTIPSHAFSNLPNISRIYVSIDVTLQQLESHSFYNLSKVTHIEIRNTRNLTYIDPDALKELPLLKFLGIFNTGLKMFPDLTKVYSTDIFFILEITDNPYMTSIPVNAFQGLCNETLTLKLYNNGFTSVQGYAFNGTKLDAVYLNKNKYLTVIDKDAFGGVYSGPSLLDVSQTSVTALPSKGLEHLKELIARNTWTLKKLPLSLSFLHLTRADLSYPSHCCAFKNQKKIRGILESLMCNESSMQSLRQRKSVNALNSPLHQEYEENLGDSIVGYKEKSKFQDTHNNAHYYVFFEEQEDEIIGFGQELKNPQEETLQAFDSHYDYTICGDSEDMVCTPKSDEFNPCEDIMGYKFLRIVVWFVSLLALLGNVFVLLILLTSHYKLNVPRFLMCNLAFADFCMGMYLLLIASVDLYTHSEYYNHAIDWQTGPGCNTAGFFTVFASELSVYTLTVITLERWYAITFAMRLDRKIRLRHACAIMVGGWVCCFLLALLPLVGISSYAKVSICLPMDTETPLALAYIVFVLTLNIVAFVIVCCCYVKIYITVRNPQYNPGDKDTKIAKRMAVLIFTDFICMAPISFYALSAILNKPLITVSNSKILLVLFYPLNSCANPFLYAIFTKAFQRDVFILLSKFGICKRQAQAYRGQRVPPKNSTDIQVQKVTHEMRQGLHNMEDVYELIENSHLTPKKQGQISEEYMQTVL
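HEK 293 cells stably expressing TSHR and a modified CNG channel, with CNG-only parental cells as counterscreen, were preloaded 60 min at room temperature with membrane potential dye containing 100 uM RO 20-1724. Compound exposure was 30 min, and depolarization was read as fluorescence at 590 nm.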
CRE Fsk mod: CRE-bla signaling modulation under forskolin stimulation. 71,000 tested, 2.5% active. CHO CRE-bla reporter (cAMP response element driving beta-lactamase), forskolin EC10, beta-lactamase ratio. AID 662. Potency, µM (series often up to 38.2 µM), for the others: top-dose activity change, negative = inhibition, actives largely listed as activators; active means well fitted activation curve with a large enough effect in the signal ratio, with a control signal flat, not every such curve was filed as active; inconclusive means small, poorly fitted or top-dose-only effect, or effect the other way, or a change in a side signal; the % refers to the signal ratio; further: % of control where 0% means no effect
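Forskolin analogue NKH 477 at EC10 stimulated CRE-driven beta-lactamase in CHO cells alongside compound dilution series. Beta-lactamase was measured with CCF4, excitation 405 nm, emission ratio 460/530 nm.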
Hsp90 Hop PPI: changes Hsp90-Hop TPR2A binding signal, up or down; AlphaScreen TPR2A-His6 binding biotin-Hsp90 C-terminal peptide; 71,000 tested, 0.44% active; Potency, µM (titrated, usually from 57 µM), inactives show at the top dose activity change, negative = inhibition; active means well fitted curve in either direction with a large enough effect; inconclusive means small, poorly fitted or top-dose-only effect, or another doubt; further: on the % scale 0 is the no-effect control and ±100 the full control effect
HEK293 cAMP cs: counter-screen for TSHR agonists: cAMP increase in parental HEK293 | 73,000 tested, 2.5% active | AID 938 | Potency, µM (highest dose often 57.1 µM), without a hit: at the top dose activation, hits mostly activators | parental HEK293 CNG cAMP sensor, membrane potential fluorescence; active means well fitted activation curve with a large enough effect; inconclusive means small, poorly fitted or top-dose-only effect; inactive means no such curve, though single readings can be large or run the other way; further: % of control where 0% means no effect; nearly all actives have a fitted effect of over 55% in size
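Counterscreen for endogenous-receptor signalling: CNG-channel HEK 293 cells report cAMP rise by membrane depolarization. After 60 min dye equilibration with 100 uM RO 20-1724, compounds incubated 30 min before bottom-read fluorescence at 590 nm.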
IkB signaling: suppresses IkB signaling in ABC-DLBCL reporter cells | ABC-DLBCL IkBa-CBG/CBR dual luciferase ratio, 4 h; response scale: scaled: untreated 0%, proteasome inhibitor 100% | Potency, µM (series often up to 57.1 µM), for the others: top-dose IkBa stabilization activation | 110,000 tested, 0.04% active; active means well fitted curve in the direction sought with a large enough effect in the signal ratio, not every such curve was filed as active; inconclusive means small, poorly fitted or top-dose-only effect, or a change in a side signal; the % refers to the signal ratio;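 further: the direction sought is a rising ratio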
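Curves were fitted separately to fusion (green), unfused (red) and ratio luminescence, then classed by r2, magnitude and activity. Cells: OCI-Ly3, 4 h compound plus doxycycline at 37C; 10 uM MG-132 defined full response.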
The depositor's hits bear a star; u = inconclusive; x = not tested or not shown; ! = not active in a repeat; [ ] = another dose, or the depositor's remark. Potency means the concentration at half of the fitted maximal effect.

SMILES	TSHR ag	CRE Fsk mod	Hsp90 Hop PPI	HEK293 cAMP cs	IkB signaling
O=C(OCCN(C1=NS(=O)(=O)c2ccccc21)c1ccc(Cl)cc1)c1ccco1	u	u	-13%	16µM*	5%
C=CC1=C(C)C2=Cc3c(C=C)c(C)c4[n]3[Sn+2][n]3c(c(C)c(CCC(=O)O)c3=CC3=NC(=C4)C(C)=C3CCC(=O)O)=CC1=N2	2%	-8%	32µM*	2%	0%
CCOC(=O)Nc1oc2ccccc2c(=O)c1CN1CCOCC1	6%	10µM*	0%	9%	1%
CN(C)C[C@H]1CCC[C@@H](CN(C)C)C1=O	-5%[11.4 µM]	-2%[7.6 µM]	-3%[11 µM]	20%[11.4 µM]	-1%[11.4 µM]
CCOC(=O)CCN1C(=O)[C@H]2[C@H]3[C@H](O)[C@H](O)C/C(=N/OC/C=C(\C)CCC=C(C)C)[C@@H]3CC[C@@H]2C1=O	-7%[11.4 µM]	x	x	1%[11.4 µM]	x
CCOc1ccccc1C1CC(=O)Nc2cc3c(cc21)OCCO3 (stereo not drawn)	u	10µM*	-11%	u	5%
Cc1ccc(CCNC(=O)C2CCN(S(=O)(=O)c3ccc4c(c3)CCC(=O)N4)CC2)cc1	0%	-4%	-3%	0%	1%
NCCC[C@@H](CC(=O)N[C@@H]1CCNC[C@H]1C(=O)N[C@H](CC(=O)N[C@@H](CCC(=O)O)CC(=O)O)Cc1ccccc1)NC(=O)C[C@H](CO)NC(=O)[C@@H]1CNCC[C@H]1N	u	-12%	32µM*	u	3%
COc1ncc2nc(CCc3ccccc3)c(=O)n(C3CC3)c2n1	17%	u	-7%	19%	-3%[11.4 µM]
O=c1c(-c2cccs2)nc2cnc(N3CCOCC3)nc2n1Cc1cccs1	1%	u	-7%	10%	1%[11.4 µM]
N#CCCn1c(=O)cnc2cnc(OCc3ccccc3)nc21	-5%	13µM*	-10%	21%	-2%[11.4 µM]
CCOC(=O)c1cccc(NC(=O)CSc2nnc(C3CCCCC3)n2CC)c1	u	u	-3%	25µM*	3%
C=CC[C@@H](C(=O)O)c1ccccc1	-2%[11.4 µM]	9%[7.6 µM]	-4%[11 µM]	7%[11.4 µM]	-1%[11.4 µM]
O=C(COc1ccc(-n2cnnn2)cc1)NCCc1ccc(F)cc1	3%	0.063µM*	1%	11%	-1%
Cn1c(SCC(=O)NCc2ccco2)nc2ccccc2c1=O	10%	6%	-1%	21%	-1%
NC(=O)CN1CCN(C(=O)NC2CCCCC2)CC1	u	5%	-4%[2.3 µM]	25µM*	-2%
COc1ccc(N(C(=O)c2ccco2)C(C(=O)NC2CCCC2)c2ccc(N(C)C)cc2)cc1OC (stereo not drawn)	7%	-5%	-5%	20%	0%
N#Cc1c(N)nc(SCC(=O)OCc2ccccc2)c(C#N)c1-c1ccco1	u	13µM*	1%	u	u
O=c1nc(-c2ccccc2)c2ccccc2[nH]1	u	-3%	0%	u	-2%
COc1ccc2oc(C(=O)OCC(=O)c3ccc4c(c3)OCCO4)c(C)c2c1	u	-5%	-2%	20µM*	0%
Cc1cc(/C=N/n2cnnc2)c(C)n1-c1ccc(OCc2ccccc2F)cc1	u	24%[7.6 µM]	-22%[11 µM]	u	u
CCn1c(=O)cc(OCC(=O)Nc2ccccc2N2CCN(C)CC2)c2ccccc21	8%	10µM*	-1%	-4%	8%
COCCNS(=O)(=O)c1ccc(OCC(=O)OC)c(Cl)c1	20µM*	-3%	0%	10%	0%
CCOc1ccc(C(C)=O)cc1CSc1nnc(-c2cccs2)n1CC1CCCO1 (stereo not drawn)	u	10%	-4%	10µM*	0%
COC(=O)c1ccccc1NC(=O)c1ccco1	11%	u	3%	19%	-3%
SMILES	TSHR ag	CRE Fsk mod	Hsp90 Hop PPI	HEK293 cAMP cs	IkB signaling
CCOC(=O)c1c(-c2cccs2)csc1NC(=O)c1ccco1	-2%	12%	2%	15%	-1%
COc1ccc(NC(=O)N2CC3(CCN(C(=O)c4cnccn4)CC3)C2)cc1	-2%	-9%	-2%	-9%	1%[11.4 µM]
O=S(=O)(c1cccc2cccnc12)N(CCO)CCO	4%	1%	-2%	-2%	-1%
Cc1ccc(-c2nc3nc4ccccc4nc3n2Cc2ccco2)cc1	u	20%	-1%	25µM*	u
CC1CCCN(c2ncnc3c2cnn3-c2ccc(F)cc2)C1 (stereo not drawn)	x	x	x	x	6%
CCCn1c(N)c(C(=O)CSc2nc3ccccc3n2CCC#N)c(=O)n(C)c1=O	3%	1.6µM*	0%	-5%	0%
COc1cc2c(C(=O)NCc3ccccn3)cn(CC(C)C)c(=O)c2cc1OC	6%	7.9µM*	-21%	-4%	-4%
COc1ccc(C2=Nn3c(nnc3-c3ccc(OC)cc3)SC2)cc1	u	13µM*	-12%	u	4%
CCC(=O)c1cc2c(C)cc(=O)oc2c(C)c1O	0%[11.4 µM]	2µM*	-1%	7%	-2%
COC(=O)c1cc2oc(C)cc2n1Cc1ccccc1Cl	x	x	x	x	1%
CCC/C=C(\CCC)C(NS(=O)(=O)c1ccccc1)c1ccc(C(F)(F)F)cc1 (stereo not drawn)	u	2µM*	u	u	x
COc1ccc(S(=O)(=O)Cc2ccc(C(=O)N3CCN(c4ccc(Cl)cc4)CC3)o2)cc1	20µM*	u	-10%	18%	u
Cc1ccc(-c2noc(-c3nnn(CC(=O)Nc4ccc(C)cc4Cl)c3N)n2)cc1	x	x	x	x	0%
COc1ccccc1-n1c(SCC(=O)NC(C)(C)C)nc(O)cc1=O	-1%	-8%	-4%	2%	10%
O=C(CSc1nc2c(cnn2-c2ccc(F)cc2)c(=O)[nH]1)N1CCCc2ccccc21	u	u	-4%	25µM*	0%
Cc1noc(C)c1CSc1nnc(-c2ccccc2)n1Cc1ccco1	u	16%	0%	16µM*	2%
CCc1nc(N2CCCCC2C)c2oc3ccccc3c2n1 (stereo not drawn)	u	2.5µM*	16%	20µM*	13%
COc1ccc2[nH]cc(CCNc3nc(-c4ccc(C(=O)N(C)C)cc4)nc4ccccc34)c2c1	12%	0.32µM*	-16%	-24%	-5%[11.4 µM]
COCCCn1c(=N)c(C(=O)NC2CCCC2)cc2c(=O)n3cccc(C)c3nc21	x	x	x	x	0%
CC[C@@H]1CC(=O)N(SC[C@H](N)C(=O)O)C1=O	-3%[11.4 µM]	4%[7.6 µM]	1%[11 µM]	1%[11.4 µM]	1%[11.4 µM]
